From PubChem BioAssay (EPA / NIEHS)
Activity calls are given as the source filed them. Rule for the calls: active = hit-call score of the fitted dose curve at least 0.9, where 1 is the maximum; inactive = score below 0.9.

What was measured:
Settings in all cases: mRNA level, 48 h; actives raise or lower the signal
[1] = read-out: Tumor necrosis factor receptor superfamily member 6 (Homo sapiens) (UniProt P25445); assay: LTEA_HepaRG_FAS: Life Technologies and Expression Analysis (LTEA) Assay for Fas cell surface death receptor (FAS) using HepaRG (AID 2283447)
Procedure, shortened: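 FAS transcript level was measured by TaqMan qRT-PCR against three housekeeping genes after 48 h chemical exposure. Cells were HepaRG, 0.5% DMSO vehicle, with a top concentration of 100 uM and half-log dilutions over eight points, in duplicate.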

[2] = read-out: Cyclin D2 (CCND2), CCND2 (gene 894); assay: LTEA_HepaRG_CCND2: Life Technologies and Expression Analysis (LTEA) Assay for Cyclin D2 (CCND2) using HepaRG (AID 2283449)
Procedure, shortened: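 Read-out is CCND2 mRNA level measured by qRT-PCR in human HepaRG liver cells and normalised to three housekeeping genes. Chemicals were applied for 48 h at up to 100 uM, with gain or loss fitted relative to 0.5% DMSO.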

[3] = read-out: Cyclin Dependent Kinase Inhibitor 1A (CDKN1A), CDKN1A (gene 1026); assay: LTEA_HepaRG_CDKN1A: Life Technologies and Expression Analysis (LTEA) Assay for Cyclin Dependent Kinase Inhibitor 1A (CDKN1A) using HepaRG (AID 2283450)
Procedure, shortened: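 Read-out is CDKN1A mRNA by TaqMan qRT-PCR, normalized to three housekeeping genes and fitted in both directions against the DMSO baseline. Human HepaRG cells were treated 48 h with test chemicals up to 100 uM in half-log steps, 0.5% DMSO.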

[4] = read-out: Cyclin D1 (CCND1), CCND1 (gene 595); assay: LTEA_HepaRG_CCND1: Life Technologies and Expression Analysis (LTEA) Assay for Cyclin D1 (CCND1) using HepaRG (AID 2283451);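 for AC50: differentiated human HepaRG liver cells in serum-free induction medium; TaqMan qRT-PCR transcript level normalised to ACTB GAPDH and POLR2A housekeeping genes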
Procedure, shortened: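 HepaRG plated 48 h, medium switched to serum-free induction medium, chemicals added in duplicate (top 100 uM, half-log steps, 0.5% DMSO) for 48 h, cells lysed, RNA measured by TaqMan qRT-PCR.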

[5] = read-out: catalase (CAT), CAT (gene 847); assay: LTEA_HepaRG_CAT: Life Technologies and Expression Analysis (LTEA) Assay for catalase (CAT) using HepaRG (AID 2283452);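 for AC50: TaqMan qRT-PCR signal normalized to ACTB GAPDH and POLR2A housekeeping genes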
Procedure, shortened: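 Expression of CAT was quantified by TaqMan qRT-PCR with ACTB/GAPDH/POLR2A normalization after 48 h chemical exposure of HepaRG. Eight-point half-log series, top 100 uM, in 0.5% DMSO; gain or loss fitted against vehicle.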

[6] = read-out: flavin-containing dimethylaniline monooxygenases 3 (FMO3), FMO3 (gene 2328); assay: LTEA_HepaRG_FMO3: Life Technologies and Expression Analysis (LTEA) Assay for flavin-containing dimethylaniline monooxygenases 3 (FMO3) using HepaRG (AID 2283453);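 for AC50: differentiated human HepaRG liver cells in serum-free induction medium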
Procedure, shortened: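 Differentiated HepaRG cells in serum-free induction medium, exposed 48 h in duplicate to 8 half-log concentrations up to 100 uM in 0.5% DMSO. FMO3 mRNA by qRT-PCR, normalized to ACTB, GAPDH, POLR2A; bidirectional fit vs DMSO.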

[7] = read-out: CFLAR gene, CFLAR (gene 8837); assay: LTEA_HepaRG_CFLAR: Life Technologies and Expression Analysis (LTEA) Assay for CFLAR gene using HepaRG (AID 2283455)
Procedure, shortened: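 HepaRG, 48 h exposure, 8-pt conc-response (100 uM top, half-log), 0.5% DMSO vehicle, duplicates. CFLAR expression by qRT-PCR; ACTB/GAPDH/POLR2A normalization; gain or loss fit vs DMSO baseline.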

[8] = read-out: Forkhead box O1 (FOXO1), FOXO1 (gene 2308); assay: LTEA_HepaRG_FOXO1: Life Technologies and Expression Analysis (LTEA) Assay for Forkhead box O1 (FOXO1) using HepaRG (AID 2283456)
Procedure, shortened: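 Readout is FOXO1 transcript level by multiplexed qRT-PCR against three housekeeping genes, curve-fitted in both directions relative to 0.5% DMSO vehicle. Human HepaRG cultures received chemicals for 48 h, up to 100 uM in half-log steps.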

[9] = read-out: growth arrest and DNA damage 45 (GADD45A), GADD45A (gene 1647); assay: LTEA_HepaRG_GADD45A: Life Technologies and Expression Analysis (LTEA) Assay for growth arrest and DNA damage 45 (GADD45A) using HepaRG (AID 2283458)
Procedure, shortened: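 Differentiated HepaRG cells exposed 48 h in serum-free induction medium to 8 concentrations, top 100 uM in half-log steps, 0.5% DMSO. GADD45A mRNA quantified by qRT-PCR, normalized to ACTB, GAPDH and POLR2A; bidirectional fit versus DMSO.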

[10] = read-out: Forkhead box O3 (FOXO3), FOXO3 (gene 2309); assay: LTEA_HepaRG_FOXO3: Life Technologies and Expression Analysis (LTEA) Assay for Forkhead box O3 (FOXO3) using HepaRG (AID 2283459)
Procedure, shortened: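 HepaRG, 48 h post-dose; 8 conc., half-log from 100 uM, 0.5% DMSO, duplicates; serum-free induction medium. Readout: FOXO3 mRNA, TaqMan qRT-PCR, housekeeping-normalized. Bidirectional curve fit vs DMSO baseline.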

[11] = read-out: ABC Transporter (ABCB1), ABCB1 (gene 5243); assay: LTEA_HepaRG_ABCB1: Life Technologies and Expression Analysis (LTEA) Assay for ABC Transporter (ABCB1) using HepaRG (AID 2283460)
Procedure, shortened: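 Expression of ABCB1 was quantified by qRT-PCR against three housekeeping genes after human HepaRG cultures received test chemicals for 48 hours. Concentrations spanned eight half-log steps topping at 100 uM in 0.5% DMSO; gain or loss of signal was fitted relative to vehicle.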

[12] = read-out: growth arrest and DNA damage 45 (GADD45B), GADD45B (gene 4616); assay: LTEA_HepaRG_GADD45B: Life Technologies and Expression Analysis (LTEA) Assay for growth arrest and DNA damage 45 (GADD45B) using HepaRG (AID 2283461)
Procedure, shortened: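 HepaRG, ~100,000 cells/well, 48 h plating; serum-free induction medium; cpd 100 uM top, half-log x8, 0.5% DMSO, duplicate, 48 h; lysis in RLT, RNA isolation, qRT-PCR; norm ACTB/GAPDH/POLR2A; bidirectional fit vs DMSO.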

[13] = read-out: ABC Transporter (ABCC3), ABCC3 (gene 8714); assay: LTEA_HepaRG_ABCC3: Life Technologies and Expression Analysis (LTEA) Assay for ABC Transporter (ABCC3) using HepaRG (AID 2283462)
Procedure, shortened: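 Human HepaRG, 48 h dosing, 8-pt half-log series from 100 uM, 0.5% DMSO vehicle, duplicates. ABCC3 mRNA by TaqMan qRT-PCR, housekeeping-normalized; bidirectional curve fit vs DMSO.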

[14] = read-out: Cytochrome P450 (CYP1A1), CYP1A1 (gene 1543); assay: LTEA_HepaRG_CYP1A1: Life Technologies and Expression Analysis (LTEA) Assay for Cytochrome P450 (CYP1A1) using HepaRG (AID 2283454)
Procedure, shortened: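 HepaRG, 48 h post-plating switched to serum-free induction medium; 8-pt conc-response (top 100 uM, half-log, 0.5% DMSO), duplicates, 48 h. Lysis in RLT, TaqMan qRT-PCR for CYP1A1; gain or loss vs DMSO.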

[15] = read-out: Fatty acid synthase (Homo sapiens) (UniProt P49327); assay: LTEA_HepaRG_FASN: Life Technologies and Expression Analysis (LTEA) Assay for Fatty Acid Synthase (FASN) using HepaRG (AID 2283448)
Procedure, shortened: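 Differentiated HepaRG cells in serum-free induction medium exposed 48 h in duplicate to eight half-log concentrations, top 100 uM, 0.5% DMSO. FASN mRNA by qRT-PCR normalised to ACTB, GAPDH, POLR2A; bidirectional fit versus DMSO.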

Measured: AC50

Fatty acid synthase (Homo sapiens), sequence (P49327 whole entry, looked up): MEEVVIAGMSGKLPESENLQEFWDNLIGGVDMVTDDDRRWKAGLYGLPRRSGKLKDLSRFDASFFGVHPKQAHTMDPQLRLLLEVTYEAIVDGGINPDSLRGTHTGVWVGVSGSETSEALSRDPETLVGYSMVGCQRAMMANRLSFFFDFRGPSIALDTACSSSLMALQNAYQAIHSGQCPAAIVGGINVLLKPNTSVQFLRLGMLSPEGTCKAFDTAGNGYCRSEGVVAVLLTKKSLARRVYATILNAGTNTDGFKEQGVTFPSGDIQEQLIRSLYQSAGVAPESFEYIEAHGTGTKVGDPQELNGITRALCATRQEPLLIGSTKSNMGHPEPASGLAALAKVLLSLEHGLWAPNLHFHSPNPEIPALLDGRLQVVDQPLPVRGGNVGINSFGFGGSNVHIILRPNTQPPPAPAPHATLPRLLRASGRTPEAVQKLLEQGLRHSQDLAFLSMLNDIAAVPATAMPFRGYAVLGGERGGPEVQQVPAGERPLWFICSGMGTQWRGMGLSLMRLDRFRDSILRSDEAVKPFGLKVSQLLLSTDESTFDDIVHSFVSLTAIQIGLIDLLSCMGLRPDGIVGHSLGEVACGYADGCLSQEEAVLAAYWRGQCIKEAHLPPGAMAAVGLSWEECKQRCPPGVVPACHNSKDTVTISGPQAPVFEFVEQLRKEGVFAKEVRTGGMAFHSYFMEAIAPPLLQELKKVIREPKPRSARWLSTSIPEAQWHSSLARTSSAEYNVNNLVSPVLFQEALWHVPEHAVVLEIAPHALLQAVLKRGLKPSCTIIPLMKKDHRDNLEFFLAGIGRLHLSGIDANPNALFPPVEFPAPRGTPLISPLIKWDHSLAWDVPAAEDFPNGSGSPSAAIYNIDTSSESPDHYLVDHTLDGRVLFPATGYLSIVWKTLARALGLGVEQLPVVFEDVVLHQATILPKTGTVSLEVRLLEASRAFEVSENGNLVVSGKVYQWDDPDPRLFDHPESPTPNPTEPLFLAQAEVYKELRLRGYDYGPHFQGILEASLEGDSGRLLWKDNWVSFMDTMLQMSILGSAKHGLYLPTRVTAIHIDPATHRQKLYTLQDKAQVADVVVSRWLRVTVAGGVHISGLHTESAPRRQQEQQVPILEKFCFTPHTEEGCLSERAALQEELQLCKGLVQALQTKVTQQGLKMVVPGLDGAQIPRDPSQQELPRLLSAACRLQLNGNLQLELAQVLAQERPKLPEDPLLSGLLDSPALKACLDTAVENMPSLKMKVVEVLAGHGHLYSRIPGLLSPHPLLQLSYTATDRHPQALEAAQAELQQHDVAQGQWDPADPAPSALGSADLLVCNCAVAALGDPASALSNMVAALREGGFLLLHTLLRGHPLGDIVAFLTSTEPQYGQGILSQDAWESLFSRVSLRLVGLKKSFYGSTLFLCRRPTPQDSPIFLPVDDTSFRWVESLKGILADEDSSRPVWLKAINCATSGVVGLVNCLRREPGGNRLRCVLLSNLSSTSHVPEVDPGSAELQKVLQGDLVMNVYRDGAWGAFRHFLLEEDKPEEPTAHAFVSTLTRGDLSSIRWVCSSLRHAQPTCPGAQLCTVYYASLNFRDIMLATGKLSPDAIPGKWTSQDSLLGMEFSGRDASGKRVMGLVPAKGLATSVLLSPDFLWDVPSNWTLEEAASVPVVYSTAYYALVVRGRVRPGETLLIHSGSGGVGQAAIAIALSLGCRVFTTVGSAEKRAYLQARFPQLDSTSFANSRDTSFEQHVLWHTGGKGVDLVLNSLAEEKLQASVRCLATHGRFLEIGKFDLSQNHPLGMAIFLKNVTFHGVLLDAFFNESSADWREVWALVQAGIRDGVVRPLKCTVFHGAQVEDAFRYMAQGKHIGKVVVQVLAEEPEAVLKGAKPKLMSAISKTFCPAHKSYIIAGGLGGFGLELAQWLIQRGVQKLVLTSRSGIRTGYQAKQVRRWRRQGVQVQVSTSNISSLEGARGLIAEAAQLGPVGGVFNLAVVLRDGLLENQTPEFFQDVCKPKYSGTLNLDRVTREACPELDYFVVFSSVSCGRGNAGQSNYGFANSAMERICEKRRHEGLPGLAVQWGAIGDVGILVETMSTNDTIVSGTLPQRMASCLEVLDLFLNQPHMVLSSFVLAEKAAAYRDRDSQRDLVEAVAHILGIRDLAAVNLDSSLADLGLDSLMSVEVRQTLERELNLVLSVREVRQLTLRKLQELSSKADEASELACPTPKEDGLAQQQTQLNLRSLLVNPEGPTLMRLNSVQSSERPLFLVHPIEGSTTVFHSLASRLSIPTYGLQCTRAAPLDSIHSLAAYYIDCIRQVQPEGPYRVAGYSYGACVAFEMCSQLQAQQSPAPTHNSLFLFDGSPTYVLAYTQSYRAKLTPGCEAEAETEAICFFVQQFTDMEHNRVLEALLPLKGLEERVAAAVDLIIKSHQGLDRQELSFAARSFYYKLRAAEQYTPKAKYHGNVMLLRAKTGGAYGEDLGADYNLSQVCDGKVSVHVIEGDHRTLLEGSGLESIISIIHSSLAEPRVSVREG

OC[C@H]1O[C@@](CO)(O[C@H]2O[C@H](CO)[C@@H](O)[C@H](O)[C@H]2O)[C@@H](O)[C@@H]1O
not listed: [14] | [15]
inactive: all other assays above

NC(=O)NN=Cc1ccc([N+](=O)[O-])o1
active: [2] 72.2 nM | [14] 50 µM
not listed: [15]
inactive: all other assays above

CCOC(N)=O
not listed: [14] | [15]
inactive: all other assays above

CCCC(CCC)C(=O)O
not listed: [14] | [15]
inactive: all other assays above

COS(C)(=O)=O
not listed: [14] | [15]
inactive: all other assays above

CCCc1ccccc1
not listed: [2]
inactive: all other assays above

CNC(C)=O
active: [14] 75.2 µM
not listed: [15]
inactive: all other assays above

CCCCCCCC/C=C\CCCCCCCC(=O)OC[C@@H](O)[C@H]1OC[C@H](O)[C@H]1O
not listed: [14] | [15]
inactive: all other assays above

COCc1nnc(-c2ccc[n+]([O-])c2)n1-c1c(Cl)c(Cl)cc2[nH]c(=O)c(=O)[nH]c12
not listed: [14] | [15]
inactive: all other assays above

CCCCCOC(C)=O
not listed: [14] | [15]
inactive: all other assays above

O=C(O)[C@H](O)[C@@H](O)C(=O)O
not listed: [14] | [15]
inactive: all other assays above

CCCCOC(=O)c1ccccc1
not listed: [15]
inactive: all other assays above

c1ccc2cc3ccccc3cc2c1
not listed: [14] | [15]
inactive: all other assays above

OC(Cn1cncn1)(Cn1cncn1)c1ccc(F)cc1F
not listed: [15]
inactive: all other assays above

C=CN1CCCC1=O
not listed: [14] | [15]
inactive: all other assays above

OCc1ccccc1
not listed: [14] | [15]
inactive: all other assays above

O=c1[nH]cnc2c1ncn2[C@H]1CC[C@@H](CO)O1
not listed: [15]
inactive: all other assays above

NC(=O)N(O)[C@@H]1COc2cc(OCc3ccccc3)ccc21
not listed: [14] | [15]
inactive: all other assays above

CCCCCCCCCCCCCCCCOS(=O)(=O)O
not listed: [14] | [15]
inactive: all other assays above

COc1cc(C(C)C)c2c(c1)S(=O)(=O)N(COc1cc(=O)n3cccc(OCCN4CCCCC4)c3n1)C2=O
inactive: [1] | [3] | [8] | [9] | [12]
active: [4] 19.4 µM | [5] 19.4 µM | [6] 23 µM | [7] 19.5 µM | [10] 19.4 µM | [11] 21.3 µM | [13] 22.1 µM

Cc1nc(-c2ccccn2)ncc1C(=O)Nn1cc(C)c2cc(F)ccc21
active: [2] 1490 nM | [5] 50 µM | [6] 85.2 µM | [11] 2.77 µM
not listed: [14] | [15]
inactive: all other assays above

CC1(C)C(=O)N(Cl)C(=O)N1Cl
active: [14] 50 µM
not listed: [15]
inactive: all other assays above
